Laboratory results reported in ChEMBL document CHEMBL3433997, “St. Jude Leishmania screening dataset” (2016).
“And” between values parts separate entries of the source, which are not always exact repeats. Identical values can stand only once.

Columns and labels:
Type in all cases: functional
[1] = biological target: Solute carrier family 2, facilitated glucose transporter member 1 (Homo sapiens) (UniProt P11166); assay: ST_JUDE_LEISH: Cytotoxicity at 2uM final concentration against transgenic Leishmania Mexicana promastigotes LmGLUT1 that are glucose transport deficient and complemented with the human glucose transporter GLUT1. Activity is measured by DNA content using SYBR green in vitro
[2] = biological target: Hexose transporter 1 (Plasmodium falciparum) (UniProt O97467); assay: ST_JUDE_LEISH: Cytotoxicity at 2uM final concentration against transgenic Leishmania Mexicana promastigotes LmPfHT that are glucose transport deficient and complemented with the Plasmodium falciparum hexose transporter. Activity is measured by DNA content using SYBR green in vitro
[3] = biological target: Glucose transporter (Leishmania mexicana) (UniProt O61059); assay: ST_JUDE_LEISH: Cytotoxicity at 2uM final concentration against transgenic Leishmania Mexicana promastigotes LmGT2 that are glucose transport deficient and complemented with the L. Mexicana glucose transporter 2. Activity is measured by DNA content using SYBR green in vitro

Chain of Solute carrier family 2, facilitated glucose transporter member 1 (Homo sapiens) (P11166 whole entry): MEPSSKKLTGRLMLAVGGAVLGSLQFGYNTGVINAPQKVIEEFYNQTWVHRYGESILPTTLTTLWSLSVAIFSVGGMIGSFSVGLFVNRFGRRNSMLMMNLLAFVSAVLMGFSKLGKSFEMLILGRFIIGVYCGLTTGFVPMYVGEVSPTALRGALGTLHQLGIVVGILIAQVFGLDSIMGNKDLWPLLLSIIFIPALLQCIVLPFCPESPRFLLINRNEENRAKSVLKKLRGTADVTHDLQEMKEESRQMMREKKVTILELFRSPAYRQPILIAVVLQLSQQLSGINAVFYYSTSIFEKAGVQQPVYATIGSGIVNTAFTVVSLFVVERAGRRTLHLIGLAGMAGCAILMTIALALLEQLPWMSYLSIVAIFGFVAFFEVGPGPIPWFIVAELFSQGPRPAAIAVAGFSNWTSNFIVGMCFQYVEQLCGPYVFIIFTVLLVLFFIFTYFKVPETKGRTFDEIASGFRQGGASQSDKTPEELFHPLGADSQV

SMILES | inhibition [1] | inhibition [2] | inhibition [3]
COc1ccc2[nH]cc(C3=CCN(Cc4ccccc4)CC3)c2c1 | 3.41% | 2.34% | 2.21%
CO/C(=C\C=C\c1cc2cc(Cl)c(Cl)cc2[nH]1)C(=O)N[C@H]1CN2CCC1CC2 | 0.86% | -0.23% | -0.34%
Cc1cccc(C(=O)Nc2ccnc(N(C)C3CCN(CC(C)C)CC3)c2)c1 | -0.27% | 0.85% | 0%
COC(=O)/C=C/c1ccc(CC(C)NCC(O)c2cccc(Br)c2)cc1 (configuration not stated) | 1.85% | 0.16% | 0.91%
Cc1[nH]c2ccccc2c1C1=CCN(CCN2CCOc3c(Br)cccc3C2=O)CC1 | 1.66% | 1.57% | 1.55%
CS(=O)(=O)Nc1ccc2[nH]cc(C3CCN(CC4CCN(C(=O)/C=C/c5ccc(Cl)c(Cl)c5)CC4)CC3)c2c1 | 4.43% | 3.49% | 4.09%
CN1CC[C@H](N(Cc2ccccc2F)c2ccc(C#N)c(Cl)c2)C1 | 2.58% | 3.02% | 4.63%
CN1C(=O)[C@H](NC(=O)[C@@H](Cc2ccccc2)NC(=S)Nc2ccccc2)N=C(c2ccccc2)c2ccccc21 | 1.25% | 0.57% | 1.74%
NC1=NC2(CCCC2)N(c2ccc(Cl)cc2)C(N)=N1 | 3.05% | 4.23% | 3.83%
N=c1c2c(n(Cc3ccc(Cl)cc3Cl)c3c1CCC3)CCCC2 | 17.8% | 26.7% | 6.7%
O=C(NC1CCC(CN2CCC(c3c[nH]c4ccccc34)CC2)CC1)c1cn(Cc2ccccc2)c2ccccc12 (configuration not stated) | 0.71% | 1.32% | -1.09%
O=C(/C=C/c1ccc(Cl)c(Cl)c1)N1CCC(CN2CCC(c3c(Br)[nH]c4ccccc34)CC2)CC1 | 2.44% | 0.45% | 0.55%
O=C(c1ccccc1)C1CC1CN1CC=C(c2c[nH]c3ccccc23)CC1 (configuration not stated) | 2.08% | 0.92% | 8.35%
CC(=O)N(Cc1cccc(-c2cccc(CNCc3ccc4c(c3)OCO4)c2)c1)C1CCN(Cc2ccccc2)CC1 | 6.88% | 7.09% | 7.83%
O=C(/C=C/c1ccccc1Cl)NC1CCC(CN2C3CCC2CC(c2c[nH]c4ccccc24)C3)CC1 (configuration not stated) | 2.84% | -0.31% | 5.5%
O=C(/C=C/c1ccc(Cl)c(Cl)c1)NCC1CCC(N2CCC(c3c[nH]c4ccccc34)CC2)CC1 (configuration not stated) | 5.53% | 11.2% | 0.18%
Cc1ccc(C)c(N2CCN(Cc3ccccc3O)CC2)c1 | 0.11% | 1.02% | 2.41%

SMILES | inhibition [1] | inhibition [2] | inhibition [3]
CN1CC(c2ccc(Cl)c(Cl)c2)OC1=N (configuration not stated) | -0.53% | 0.23% | -0.89%
CC1(CCCCN2CC=C(c3c[nH]c4ccccc34)CC2)C(=O)Nc2ccccc21 (configuration not stated) | 0.6% | -0.08% | 2.1%
Clc1ccc2nccc(N3CCC(CN4CCC(c5c[nH]c6ccccc56)CC4)CC3)c2c1 | 0.88% | 0.94% | 2.61%
CN(c1cc(NC(=O)c2cccs2)ccn1)C1CCN(Cc2cccc(C#N)c2)CC1 | 8.2% | 9.92% | 8.95%
CCCCCCc1cc(O)c2c3c(c(=O)oc2c1)CCN(C)C3 | 7.26% | 4.97% | 6.76%
O=C(/C=C/c1ccsc1)NC1CCC(CN2CCC(c3c[nH]c4ccccc34)CC2)CC1 (configuration not stated) | 1.44% | -2.35% | -0.88%
CC[C@H]1CN2CC[C@H]1C[C@H]2[C@H](O)c1cc(-c2cccc(Cl)c2)nc2ccc(OC)cc12 | 9.7% | 9.03% | 10.7%
COc1ccc(CN2CCN(CCOC(c3ccc(F)cc3)c3ccc(F)cc3)CC2)c(O)c1 | 6.6% | 3.26% | 2.85%
CC(=O)C1(c2ccccc2)CCN(CCC2(c3ccc(Cl)c(Cl)c3)CN(C(=O)C3CCCC3)CCO2)CC1 (configuration not stated) | 4.09% | 3.1% | 0.75%
Cc1c(C)c2c(c(C)c1O)CC[C@](C)(C(=O)N1CCC(CN3CCC(c4c[nH]c5ccccc45)CC3)CC1)O2 | 3.34% | 4.94% | 0.9%
CC(C)n1ncc2c(C(=O)Nc3ccc(C#N)c(Cl)c3)cc(C3CC3)nc21 | 2.24% | 1.01% | 3.4%
O=C(CCCCCc1ccccc1)NC1CCC(CN2CCC(c3c[nH]c4ccccc34)CC2)CC1 (configuration not stated) | 0.89% | -3.78% | -1.29%
CCCc1c(C(=O)NC2CCC(CN3CCC(c4c[nH]c5ccccc45)CC3)CC2)cnn1-c1ccccc1 (configuration not stated) | 3.14% | 1.15% | 1.83%
O=C(/C=C/c1c(Cl)cccc1Cl)NC1CCC(CN2C3CCC2CC(c2c[nH]c4ccccc24)C3)CC1 (configuration not stated) | 2.07% | 1.89% | -0.2%
O=C(NC1CCC(CN2CCC(c3c[nH]c4ccccc34)CC2)CC1)c1csc(-c2ccc(C(F)(F)F)cc2Cl)n1 (configuration not stated) | 10.1% | 9.77% | 10.2%
FC(F)(F)c1ccc(NC(=S)NC2CCC(CN3CCC(c4c[nH]c5ccccc45)CC3)CC2)cc1 (configuration not stated) | 13.2% and 1.58% | 12.7% and 6.46% | 3.66% and 2.93%
CCCCNC(c1ccc(Cl)cc1)C(O)c1ccc(Cl)cc1 (configuration not stated) | 8.3% | 8.45% | 9.91%
